N370S GC mod – inhibits or activates N370S mutant glucocerebrosidase; Potency, µM (highest dose often 59.4 µM), for inactives: at the top dose activity change, negative = inhibition, usual class: inhibitors; 330,000 tested, 0.092% active; N370S GC spleen homogenate, 4MU-glucoside fluorescence; AID 2101;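 further: potency means the concentration at half of the fitted maximal effect; 0% = full enzyme activity and -100% = no enzyme basal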
GLA spleen mod – inhibits or activates alpha-galactosidase in human spleen homogenate | P06280 | human spleen homogenate, 4MU-alpha-Gal fluorescence, 40 min | Potency, µM (titrated, usually from 80 µM), for inactives: at the top dose activity change, negative = inhibition, actives largely listed as inhibitors | 240,000 tested, 0.008% active | AID 2107;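 further: potency means the concentration at half of the fitted maximal effect; 0% = enzyme with vehicle and -100% = no enzyme basal signal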
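Inhibition or activation of alpha-galactosidase in human spleen homogenate is scored by 4-MU fluorescence after 40 min at 37C, pH 5.0, with 1 mM substrate. AC50s come from concentration-response fitted to the Hill equation.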
GAA inhib – alpha-glucosidase (human) inhibition; P10253; Potency, µM (series often up to 76.9 µM), inactives show at the highest dose activity change, negative = inhibition, actives largely listed as inhibitors; 200,000 tested, 0.005% active; AID 1466; purified human GAA, 4-MU-alpha-glucoside fluorescence;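 further: potency means the concentration at half of the fitted maximal effect; plate controls were uninhibited enzyme wells for no effect and no-enzyme background for full effect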
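qHTS format, compound range up to 77 uM. Human lysosomal enzyme at 4 nM, 400 uM 4-MU glucoside substrate, pH 5.0, 20 min room temperature; fluorescence after alkaline stop gives activity normalized to controls.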
GAA spleen mod – lysosomal alpha-glucosidase (human) modulation; P10253; human spleen homogenate, 4-MU-alpha-glucoside fluorescence; Potency, µM (doses to about 79.9 µM), inactives show top-dose activity change, negative = inhibition, actives largely listed as inhibitors; 240,000 tested, 0.006% active;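 further: potency means the concentration at half of the fitted maximal effect; 0% = enzyme with vehicle and -100% = no enzyme basal signal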
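Compounds were titrated against alpha-glucosidase in spleen homogenate at pH 5.0, with 1 mM 4-methylumbelliferyl substrate for 40 min at 37 C. Reactions were quenched with pH 10 NaOH/glycine and fluorescence measured.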
GLA inh pH 4.5 – blocks human alpha-galactosidase A at pH 4.5; P06280; purified enzyme, 4-MU-alpha-Gal fluorescence, pH 4.5; activity change, negative = inhibition, % at 105 µM; 230,000 tested, under 10 active;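 further: 0% = full activity with enzyme and -100% = basal without enzyme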
Target sequence (P06280 whole entry, looked up): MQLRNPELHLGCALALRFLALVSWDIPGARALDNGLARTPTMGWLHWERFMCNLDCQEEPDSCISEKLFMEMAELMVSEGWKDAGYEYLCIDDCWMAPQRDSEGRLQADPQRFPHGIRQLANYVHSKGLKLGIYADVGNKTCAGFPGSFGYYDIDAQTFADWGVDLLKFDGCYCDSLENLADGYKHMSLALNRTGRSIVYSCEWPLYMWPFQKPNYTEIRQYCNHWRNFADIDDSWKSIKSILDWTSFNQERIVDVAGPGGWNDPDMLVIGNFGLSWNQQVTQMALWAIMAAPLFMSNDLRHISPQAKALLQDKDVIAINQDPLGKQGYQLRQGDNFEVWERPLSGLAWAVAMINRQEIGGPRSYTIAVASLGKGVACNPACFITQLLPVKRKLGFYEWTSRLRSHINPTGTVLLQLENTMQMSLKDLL
GAA glycogen – alters human alpha-glucosidase cleavage of glycogen | recombinant GAA, glycogen substrate, Amplex Red glucose oxidase fluorescence | Potency, µM (top dose mostly 76.4 µM), for the others: at the top dose activity change, negative = inhibition, hits mostly inhibitors | 300,000 tested, 0.38% active | AID 2100;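 further: potency means the concentration at half of the fitted maximal effect; 0% = full enzyme reaction and -100% = no-enzyme basal signal; the screen sought inhibitors and activators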
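Recombinant enzyme (4 nM final) with compounds titrated up to 77 uM and bovine liver glycogen (30 ug) in citrate pH 5.0, 0.01% Tween-20, 37 C 40 min. Released glucose detected by Amplex Red/glucose oxidase (Ex 573/Em 610); AC50 from Hill fits.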
The depositor's hits bear a star; ? = inconclusive; . = not tested or not shown; [ ] = another dose, or the depositor's remark. The list is not random: actives were taken first. Their share in the collection is about 0.43%. The call rests on the fitted dose curve; in most records, active means well fitted curve in the direction sought with a large enough effect; inconclusive means small, poorly fitted or top-dose-only effect, or another doubt; inactive means no such curve, though single readings can be large; an effect the other way counts as inactive or inconclusive.

SMILES	N370S GC mod	GLA spleen mod	GAA inhib	GAA spleen mod	GLA inh pH 4.5	GAA glycogen
C=C[C@](C)(O)CCC1C(=C)CC(O)C2C(C)(C)CCCC12C (stereo not given in full)	0%	8%	.	-16%	-12	.
Cc1ccc(-n2nc(-c3ccc(F)cc3)c3cnc4cc5c(cc4c32)OCO5)cc1C	.	.	.	.	.	-6%[76.3 µM]
Cc1ccc(-c2nc3ccccn3c2Nc2ccccc2)o1	5%	30%	7%	9%	5	7.9µM*
COC(=O)C1=C[C@@H](C(=O)OC)C2C3=C(C(=O)[C@@]2(C)NC(=O)c2ccccc2)[C@H](C)n2c(=O)n(C)c(=O)n2[C@@H]3C1 (stereo not given in full)	-1%	8%	.	-9%	.	.
CCN1CCCc2cc(CN(CCN3CCOCC3)C(=O)Nc3ccc(C)c(C)c3)ccc21	-19%	-13%	-5%	-1%	1	11µM*
COc1oc(=O)c2cc(N)ccc2c1Cl	-2%	-9%	.	4%	.	.
CCOC(=O)C1=C(c2ccccc2)NC(N)=NC1c1ccc(OCc2ccc(C(=O)OC)cc2)cc1 (stereo not given)	11µM*	8%	.	-16%	-9	-7%
COc1ccc(C(=O)NC2CC2)cc1OC1CCN(Cc2ccc(F)c(F)c2)CC1	-8%	.	.	.	.	.
CNC(=O)CSc1cn(CC(=O)N2CCCCCC2)c2ccccc12	.	.	.	.	.	50µM*
O=C1c2c(O)cc(O)cc2O[C@H](c2ccc(O)c(O)c2)[C@H]1O	-6%	-12%	0%[15.4 µM]	-11%	5	?
COc1ccc(OC)c(N/C(C)=C/C(=O)c2ccncc2)c1	-1%	.	.	.	.	-11%[76.3 µM]
CCCCn1cnc2c(c(-c3ccccc3)c(-c3ccccc3)n2Cc2ccco2)c1=N	?	-1%	.	2%	-3	4%
[O-][n+]1onc2c1CCC1N(O)C(c3ccccc3)CC21O (stereo not given)	1%	-9%	1%	-2%	-6	28µM*
COc1ccc(CNC(=O)Nc2cccs2)cc1OC	3%	5%	-8%	2%	2	10µM*
c1ccc(Nc2nc(-c3ccccc3)nc3ccccc23)cc1	?	.	.	.	.	4%[76.3 µM]
CC(N)(C(=O)O)c1ccc(S(=O)(=O)O)cc1 (stereo not given)	-1%	3%	.	3%	.	.
Cc1[nH]n(C(C)(C)C)c(=O)c1Sc1ccccc1	4%	4%	1%	-1%	9	16µM*
C1=Cc2ccccc2Nc2ccccc21	3%	4%	.	-9%	1	16µM*
CCOc1cc(CNc2ccccc2SC)ccc1O	-5%	6%	-7%	6%	-5	28µM*
N#CCCCS(=O)(=O)c1nnnn1-c1ccc(Br)cc1	-10%	1%	.	-4%	-11	.
Nc1n[nH]c2cc(=O)n(-c3cccc(C(F)(F)F)c3)nc12	9%	3%	-10%	-19%	-2	32µM*
O=C(NN=C1C2CC3CC(C2)CC1C3)c1ccncc1	7%	-5%	4%	-11%	-9	?
COc1cccc(C(=O)NCCS(=O)(=O)NC2CCCC2)c1	-10%	.	.	.	.	.
O=C1NC(=O)/C(=C/c2cccc3ccccc23)S1	-2%	.	.	.	.	2%[76.3 µM]
COc1cc(-c2nc3sccn3c2Nc2c(C)cccc2C)ccc1O	.	.	.	.	.	-18%[76.3 µM]
SMILES	N370S GC mod	GLA spleen mod	GAA inhib	GAA spleen mod	GLA inh pH 4.5	GAA glycogen
COC(=O)/C=C\CCc1coc(/C=C\CNC(=O)OC)n1	-6%[12.8 µM]	15%[17.5 µM]	.	-11%[17.4 µM]	.	.
CCOc1cc(/C=C2\SC(N)=NC2=O)ccc1O	-4%	.	.	.	.	10µM*
CCN1CCN(C(=S)c2ccc(-c3ccccc3)cc2)CC1	11µM*	2%	1%	7%	-7	-14%
Clc1ccc(-c2nc3cnccn3c2Nc2ccc3c(c2)OCO3)cc1	-16%	8%	-1%	1%	-1	?
CSc1ccc(-c2nc3cnccn3c2Nc2ccc3c(c2)OCO3)cc1	-1%	-4%	-28%	-4%	-26	22µM*
CC(C)C[C@H](N)C(=O)N[C@H](C(=O)N[C@@H](CCCN=C(N)N)C(=O)N[C@H](CS)C(=O)NCC(=O)N[C@@H](CCCCN)C(=O)N[C@@H](Cc1cnc[nH]1)C(=O)N[C@@H](CO)C(=O)N[C@@H](CCCN=C(N)N)C(=O)O)C(C)C	-4%	0%	.	4%	.	.
CCOc1ccccc1NC(=O)CCc1c(C)nc2cc(-c3ccccc3)nn2c1C	.	.	.	.	.	2%[76.3 µM]
CC[C@H](C)[C@H](N)C(=O)N[C@H]1CCC(=O)NCC(C(=O)N[C@@H](Cc2ccc(O)cc2)C(=O)N[C@@H](CCCNC(=N)N)C(=O)N[C@@H](CC(C)C)C(=O)N[C@@H](CCCNC(=N)N)C(=O)N[C@@H](Cc2ccc(O)cc2)C(N)=O)NC(=O)[C@@H]2CCCN2C(=O)[C@@H](NC(=O)[C@@H](N)[C@@H](C)CC)CCC(=O)NCC(C(=O)N[C@@H](Cc2ccc(O)cc2)C(=O)N[C@@H](CCCNC(=N)N)C(=O)N[C@@H](CC(C)C)C(=O)N[C@@H](CCCNC(=N)N)C(=O)N[C@@H](Cc2ccc(O)cc2)C(N)=O)NC(=O)[C@@H]2CCCN2C1=O (stereo not given in full)	-8%	-10%	.	0%	.	.
Cc1ccc(-c2nnc(Nc3ccc(O)cc3)c3ccccc23)cc1S(=O)(=O)N1CCN(C)CC1	.	.	.	.	.	16µM*
CCOc1ccc(N(CC(=O)Nc2ccc(C)c(C)c2)S(=O)(=O)c2c(C)[nH]c(=O)[nH]c2=O)cc1	7.1µM*	1%	.	2%	-9	-11%
C[C@H](NC(=O)N1CCc2nc(-c3ccccc3)c3c(c2C1)CO[C@@H](C)C3)c1ccccc1	9%[12.8 µM]	3%[17.5 µM]	.	0%[17.4 µM]	-9	.
Cn1c(=O)c2sccc2n2c(CCCC(=O)Nc3ccc(F)c(F)c3)nnc12	.	.	.	.	.	2µM*
Cc1ccc2nc(-c3ccc(N4C(=O)CC(N5CCN(CCO)CC5)C4=O)cc3)sc2c1 (stereo not given)	18µM*	2%	-2%	3%	4	-5%
COc1cc(/C=N/Nc2nc3ccccc3[nH]2)cc(OC)c1O	-11%	-3%	5%	-5%	-3	20µM*
O=C1CC(Nc2ccc(N3CCOCC3)cc2)C(=O)N1c1ccccc1F (stereo not given)	-4%	1%	0%	0%	-9	25µM*
CN(C(=O)Cn1c(=O)n(Cc2ccc(C(=O)NCc3ccc4c(c3)OCO4)cc2)c(=O)c2ccccc21)c1ccccc1	.	.	.	.	.	-1%[76.3 µM]
O=C(CSc1cn(CCNC(=O)c2cccc(C(F)(F)F)c2)c2ccccc12)Nc1ccc2c(c1)OCCO2	.	.	.	.	.	35µM*
CCN1CCCc2cc(CN(CCN3CCOCC3)C(=S)Nc3cccc(C)c3)ccc21	-24%	-8%	-4%	-3%	-27	?
Cc1ccc(-c2[nH]c(=O)n3ccncc23)s1	0%[2.35 µM]	9%	-7%	1%	-8	40µM*
Cc1[nH]c2ccccc2c1/C=N/NC(=S)NC(C)C	?	6%	2%	4%	-17	7.9µM*
COc1ccccc1CNC(=O)Nc1cccs1	26%	1%	-3%	0%	-12	28µM*

Compound activity deposited in PubChem BioAssay by National Center for Advancing Translational Sciences (NCATS).
